Screening data: PubChem, National Center for Advancing Translational Sciences (NCATS)
GALC G270D act: A Novel Cell-Based Assay to Identify Small Molecules for B -Galactocerebrosidase; P54803; 145M-Twi-hGALC-G270D cells (Twitcher mouse brain line with human GALC G270D), HMU-beta-Gal fluorescence, 48 h; Potency, µM (top dose mostly 57.5 µM), actives largely listed as activators; actives 0.1% (n = 45,000); also: potency is read from the fitted curve at half-maximal effect; 0% is about no effect; nearly all actives have a fitted effect of over 65% in size
Target sequence (P54803 whole entry G286D): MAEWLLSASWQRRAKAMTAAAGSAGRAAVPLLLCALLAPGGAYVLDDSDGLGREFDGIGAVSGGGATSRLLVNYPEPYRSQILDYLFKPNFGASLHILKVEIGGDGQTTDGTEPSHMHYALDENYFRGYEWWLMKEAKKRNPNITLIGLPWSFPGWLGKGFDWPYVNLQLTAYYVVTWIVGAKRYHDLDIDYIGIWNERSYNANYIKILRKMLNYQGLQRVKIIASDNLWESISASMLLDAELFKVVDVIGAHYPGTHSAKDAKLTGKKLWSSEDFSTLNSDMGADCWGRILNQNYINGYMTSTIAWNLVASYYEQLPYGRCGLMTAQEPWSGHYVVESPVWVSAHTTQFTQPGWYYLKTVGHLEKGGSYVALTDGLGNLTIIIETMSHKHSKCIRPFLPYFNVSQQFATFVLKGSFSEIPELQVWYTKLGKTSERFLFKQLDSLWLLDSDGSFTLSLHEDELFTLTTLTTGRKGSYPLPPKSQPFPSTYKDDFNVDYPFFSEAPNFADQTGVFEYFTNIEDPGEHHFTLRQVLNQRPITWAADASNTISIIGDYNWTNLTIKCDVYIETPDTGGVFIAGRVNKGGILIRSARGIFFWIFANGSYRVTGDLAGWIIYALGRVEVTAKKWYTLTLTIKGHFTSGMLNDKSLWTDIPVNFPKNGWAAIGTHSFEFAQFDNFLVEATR
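Brain-derived Twitcher mouse 145M-Twi cells stably expressing human GALC-G270D or wild-type GALC, treated live, then residual GALC activity read by fluorescence of HMU-b-Gal substrate (0.1 mM final) in citrate-phosphate buffer pH 5.2 with sodium taurocholate. Signal increase indicates enhancement.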
FH mod: Identification of activators of human fumarate hydratase by quantitative high-throughput screening | Fumarate hydratase, mitochondrial (Homo sapiens), P07954 | FH coupled MDH/diaphorase resazurin fluorescence, 15 min | Potency, µM (titrated, usually from 79.9 µM), for the others: at the top dose activity change, negative = inhibition, usual class: inhibitors | actives 0.22% (n = 54,000) | AID 1347055, 2019; also: potency is read from the fitted curve at half-maximal effect; % is scaled to controls: 0 for no effect and ±100 for the full control effect; the screen sought activators but most active calls are inhibition curves; nearly all actives have a fitted effect of over 45% in size
B2AR arrestin ag: qHTS assay of beta-arrestin-biased ligands of beta2-adrenergic receptor: NCGC Sytravon Library Screen; Beta-2 adrenergic receptor (Homo sapiens), P07550; HTLA Tango cells, beta-arrestin recruitment, luciferase luminescence, 18 h; Potency, µM (top dose mostly 46.1 µM), hits mostly activators; 44,000 tested, under 10 active; AID 1347077, 2019;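 also: potency is read from the fitted curve at half-maximal effect; 0% = DMSO and full agonism = EC100 isoproterenol or metaproterenol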
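Ligand-induced beta-arrestin recruitment to recombinant beta2-AR is measured via a tTA-driven luciferase reporter in Tango cells after 18 hr compound exposure at 37 degrees C. Concentrations span up to 46 microM.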
NTMT1 inh: Primary qHTS for Inhibitors of N-terminal methyltransferase 1 (NTMT1): MTaseGlo Assay; N-terminal Xaa-Pro-Lys N-methyltransferase 1 (Homo sapiens), Q9BV86; NTMT1 MTase-Glo SAH luminescence, purified enzyme; Potency, µM (highest dose often 114 µM), for the others: top-dose activity change, negative = inhibition, actives largely listed as inhibitors; actives 2.5% (n = 59,000); AID 1645870, 2021;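 also: potency is read from the fitted curve at half-maximal effect; plate controls were DMSO vehicle for no effect and no enzyme for full effect; nearly all actives have a fitted effect of over 65% in size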
PTAP-TSG101 blk: qHTS Validation Assay for Inhibitors of HIV-1 Budding by Blocking the Interaction of PTAP/TSG101: Sytravon Library Screen. Tumor susceptibility gene 101 protein (Homo sapiens), Q99816. Fluorescence polarization, FITC-PTAP peptide/Tsg101, 20 min. Potency, µM (highest dose often 115 µM), actives largely listed as inhibitors. 44,000 tested, under 10 active. AID 1347069, 2019; also: potency is read from the fitted curve at half-maximal effect; 0% is about no effect
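Fluorescence polarization: Tsg101 binding domain (10 uM final) in 10 mM HEPES pH 7.5, 0.15 M NaCl, 0.01% Tween 20, 3 mM EDTA, 0.1 mM TCEP; compounds pinned; FITC-PTAP peptide 50 nM final; 20 min, r.t.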
GALK inh: qHTS Assay for Inhibitors of Human Galactokinase (GALK): NCGC Sytravon Library Screen; P51570; recombinant GALK, Kinase-Glo ATP luminescence, 1 h; Potency, µM (top dose mostly 57.5 µM), without a hit: at the top dose activity, negative = inhibition, hits mostly inhibitors; 44,000 tested, under 10 active; AID 1347072, 2019;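 also: plate controls were full GALK reaction for no effect and reaction lacking GALK for full effect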
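Luminescent ATP-depletion readout (Kinase-Glo Plus, 10 min) after 1 h RT reaction of 5 nM GALK, 35 uM ATP, 100 uM galactose, pH 8.0 HEPES buffer. Decreased kinase activity scored as inhibition.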
Active calls of the source: *; i = inactive; u = inconclusive; x = no result given; ! = a repeat was not active; [ ] = remark or other dose. Shown is part of a subset that was picked to be rich in hits. Calls follow the shape of the dose curve; as a rule, active = well fitted curve in the direction sought with a large enough effect; inconclusive = small, poorly fitted or top-dose-only effect, or another doubt; inactive = no such curve, though single readings can be large; an effect the other way counts as inactive or inconclusive.

SMILES	GALC G270D act	FH mod	B2AR arrestin ag	NTMT1 inh	PTAP-TSG101 blk	GALK inh
Cn1nc(C(=O)NCc2ccccc2)c2c1-c1ccccc1SC2	i	-28%	i	-20%	i	-10%
CCCCCOC(=O)Nc1nc(=O)n(C2O[C@H](C)[C@@H](O)[C@H]2O)cc1F (stereo partly specified)	x	2%	x	-1%[57.5 µM]	x	x
Cc1cc(Nc2cccc(Cl)c2)nc2ccc(NC(=O)c3cncc(Br)c3)cc12	i	-25%	i	11%	i	1%
Cc1c(C)n(Cc2ccc(-c3ccccc3C(=O)O)cc2)c2ccc(C(=O)N[C@@H](C)c3ccc([N+](=O)[O-])cc3)cc12	x	-17%	x	32µM*!	x	x
N#CC1=C2SCN(C3CCCCC3)CN2C(=O)CC1c1c(F)cccc1Cl (stereo unspecified)	i	-15%	i	32µM*	i	-7%
C[C@@H]1CCCN1CCc1cc2cc(-c3ccc(C#N)cc3)ccc2o1	x	-3%	x	-3%[57.5 µM]	x	x
COc1cc(CNc2ccc3[nH]c(=O)[nH]c3c2)cc(Cl)c1OCc1ccc(F)cc1	i	35µM*	i	3%	i	-11%
CCOC(=O)C1CCN(c2ncc(-c3ccc4c(c3)OCCCO4)s2)CC1	x	x	x	10%	x	x
Cc1ccc2nc(-c3ccc(NC(=O)c4ccc(S(C)(=O)=O)cc4)cc3)sc2c1	i	8%	i	0%	i	1%
COc1ccc(CCC(=O)NCCc2nc3ccccc3n2CCOc2ccc(C)cc2)cc1	x	x	x	-26%	x	x
O=c1oc2c(O)c(O)cc3c(=O)oc4c(O)c(O)cc1c4c23	i	-12%[53.3 µM]	x	3.5µM*!	x	x
CC1(N)CCN(c2cnc(-c3cccc(Cl)c3Cl)c(N)n2)CC1	x	x	x	0%[57.5 µM]	x	x
CC(C)(C)C1CCc2c(sc(NC(=O)CCC(=O)O)c2C(=O)Nc2ccccc2C(F)(F)F)C1 (stereo unspecified)	i	u	i	45µM*	i	-1%
CC(C)C[C@H](CC(=O)NO)C(=O)N[C@@H](Cc1ccc2ccccc2c1)C(=O)N[C@@H](C)C(=O)NCCN	x	10%	x	7%[57.5 µM]	x	x
COc1ccc(NC(=O)CC2Nc3cccc4cccc(c34)NC2=O)cc1 (stereo unspecified)	i	-16%	i	79µM*	i	0%
CCOc1ccc(-c2nn3ncccc3c2-c2ccc(S(C)(=O)=O)cc2)cc1	x	-26%	x	-4%[57.5 µM]	x	x
COc1cc2ncnc(Nc3ccc(F)c(Cl)c3)c2cc1OCCCN1CCOCC1	i	-2%	x	13µM*!	x	x
COc1ccccc1/C=C/c1nc(C#N)c(N2CCN(C)CC2)o1	28µM*	-18%	i	-11%	i	2%
C[C@@H]1CN(CC(=O)N2CC(C)(C)c3ncc(Cc4ccc(F)cc4)cc32)[C@@H](CN2CCOC[C@H]2C)CN1	x	x	x	79µM*!	x	x
CC/C(=C(\c1ccccc1)c1ccc(OCCN(C)C)cc1)c1ccccc1	i	u	x	u	x	x
CC(C)c1ccc2oc3nc(N)c(C(=O)O)cc3c(=O)c2c1	i	-10%[53.3 µM]	x	32µM*	x	x
NC(=O)[C@H](O[C@@H]1O[C@H](CO)[C@@H](O)[C@H](O)[C@H]1O)c1ccccc1	x	-1%[53.3 µM]	x	-6%[29.8 µM]	x	x
Nc1ccc(-c2ccnc(NCCCNC(=O)c3c(Cl)cccc3Cl)n2)cc1	x	-3%	x	u	x	x
O=c1oc2ccc3ccccc3c2cc1-c1nnc(Nc2ccccc2F)s1	i	2%	i	-3%	i	0%
O=C(COc1ccccc1F)NC1CC(=O)N(c2ccc3c(c2)OCCO3)C1 (stereo unspecified)	i	-15%	i	89µM*	i	-1%
SMILES	GALC G270D act	FH mod	B2AR arrestin ag	NTMT1 inh	PTAP-TSG101 blk	GALK inh
Cc1ccc(NC(=O)c2cnc(N3CCCCC3)c3ccccc23)c(C)c1	i	-2%	i	-14%	i	-5%
O=C(COc1ccccc1)Nc1sc2c(c1C(=O)Nc1ccccc1Cl)CCCCC2	i	-5%	i	18%	i	-2%
C=CC(=O)Nc1cc2c(Nc3ccc(F)c(Cl)c3)ncnc2cc1OCCCN1CCOCC1	i	-26%	x	11µM*!	x	x
COc1cccc(CNC(=O)Nc2cn(CC(C)C)c(=O)c3ccccc23)c1	i	u	i	-2%	i	0%
CC(=O)Nc1sc2c(c1-c1nc3ccccc3s1)CNC2	x	-15%	x	79µM*!	x	x
COc1cc2c(cc1O)CCC1C2CC[C@@]2(C)C1CC[C@@H]2O (stereo partly specified)	x	8%[53.3 µM]	x	u	x	x
CC(C)(O)CNc1ncc(-c2ccnc(Nc3ccncc3)n2)c(CC2CC2)n1	x	x	x	-7%	x	x
CC(=O)Nc1sc2c(c1-c1ccccc1F)CCNC2	x	x	x	1%	x	x
CC(=O)Nc1sc2c(c1-c1ccc(F)cc1)CCNC2	x	x	x	-5%	x	x
O=C(O)c1ccc(-c2ccc(NC(=O)c3cccs3)cn2)cc1	x	x	x	12%	x	x
O=C(CSc1oc(-c2ccco2)nc1S(=O)(=O)c1ccc(Cl)cc1)c1ccc(Cl)cc1	i	-19%	i	79µM*	i	-2%
C[C@@H](Oc1cc(-n2cnc3ccc(CN4CCN(C)CC4)cc32)sc1C(N)=O)c1ccccc1C(F)(F)F	x	1%[53.3 µM]	x	8.9µM*	x	x
COC(=O)c1c(NC(=O)CCCOc2ccc(C)cc2)sc2c1C(C(=O)OC)CC2 (stereo unspecified)	i	-20%	i	18µM*	i	-23%
CN1CCN(c2nc3c(S(=O)(=O)c4ccc(Cl)cc4)nnn3c3ccsc23)CC1	i	-9%	i	79µM*	i	-5%
COc1ccc(-c2cc(C(C)=O)c(C)n2CCC(=O)Nc2ccc(C)cc2Cl)cc1	i	2%	i	89µM*	i	0%
Cc1[nH]c2ccc(C(=O)NCCc3ccccc3Cl)cc2c1C	i	-21%	i	89µM*	i	0%
O=c1cc(-c2ccccc2)oc2c(O)c(O)ccc12	x	16µM*	x	x	x	x
